For 2 sequences, binding signal results are on record in PMC7862700, “An all-to-all approach to the identification of sequence-specific readers for epigenetic DNA modifications on cytosine”.

Common to all, as to experiment: DAPPL (digital affinity profiling via proximity ligation, sequencing); 10 mM Tris-HCl pH 7.5, 50 mM NaCl, 1 mM DTT, 4% glycerol, room temperature, 30 min; GST-TFs on glutathione beads, 16-mer random dsDNA library, 0.1% formaldehyde crosslink after washing; high values mean tight binding
Holding throughout (conditions): protein: recombinant; tags: N-terminal GST; dsDNA, one strand shown

In one assay the target is T1, FLI1 (Homo sapiens, UniProt Q01543 1-452).
T1 sequence: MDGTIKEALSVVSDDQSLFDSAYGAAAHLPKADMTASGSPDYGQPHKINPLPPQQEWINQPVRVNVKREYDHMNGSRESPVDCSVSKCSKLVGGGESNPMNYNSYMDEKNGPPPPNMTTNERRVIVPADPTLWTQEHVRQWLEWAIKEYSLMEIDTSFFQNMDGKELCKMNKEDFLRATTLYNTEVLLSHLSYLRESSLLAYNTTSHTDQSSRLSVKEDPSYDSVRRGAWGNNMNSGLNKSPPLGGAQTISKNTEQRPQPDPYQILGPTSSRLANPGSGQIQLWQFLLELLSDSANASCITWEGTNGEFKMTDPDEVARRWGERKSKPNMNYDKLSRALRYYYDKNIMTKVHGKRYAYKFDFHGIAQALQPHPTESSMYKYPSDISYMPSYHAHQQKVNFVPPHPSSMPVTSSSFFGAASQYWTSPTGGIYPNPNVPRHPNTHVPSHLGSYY
Summed up: (§1)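 After expression in yeast as GST fusions, human transcription factors were bound to glutathione beads, DNA-barcoded and mixed with a tag-only sample. The pools were incubated with 200 nmole of a 16-mer random double-stranded DNA library in Tris/NaCl/DTT/glycerol buffer (30 min, room temperature), washed and crosslinked with 0.1% formaldehyde. Proximity ligation with BsaI/T4 ligase ran for 1 h at 37 °C, before PCR amplification and sequencing on an Illumina NextSeq500. Binding signal is a hexamer's read frequency for a factor divided by its frequency for the tag-only sample.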

The target of a further assay is T2, ELK1 (Homo sapiens, UniProt P19419 1-428).
T2 sequence: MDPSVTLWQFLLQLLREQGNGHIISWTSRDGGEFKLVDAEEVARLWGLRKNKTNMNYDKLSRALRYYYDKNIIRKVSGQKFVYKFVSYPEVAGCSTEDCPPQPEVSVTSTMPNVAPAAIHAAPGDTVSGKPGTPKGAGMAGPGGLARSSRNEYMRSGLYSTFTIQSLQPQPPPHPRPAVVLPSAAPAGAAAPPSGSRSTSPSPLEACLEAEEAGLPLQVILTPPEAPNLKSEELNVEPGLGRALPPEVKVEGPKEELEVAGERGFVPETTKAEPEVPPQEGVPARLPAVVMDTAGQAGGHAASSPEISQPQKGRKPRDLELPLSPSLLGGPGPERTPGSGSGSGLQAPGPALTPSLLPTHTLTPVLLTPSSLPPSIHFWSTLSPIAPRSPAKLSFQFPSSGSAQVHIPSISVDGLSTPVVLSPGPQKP
Summed up:
as §1

The next assay addresses T3, GABPA (Homo sapiens, UniProt Q06546 1-454).
T3 sequence: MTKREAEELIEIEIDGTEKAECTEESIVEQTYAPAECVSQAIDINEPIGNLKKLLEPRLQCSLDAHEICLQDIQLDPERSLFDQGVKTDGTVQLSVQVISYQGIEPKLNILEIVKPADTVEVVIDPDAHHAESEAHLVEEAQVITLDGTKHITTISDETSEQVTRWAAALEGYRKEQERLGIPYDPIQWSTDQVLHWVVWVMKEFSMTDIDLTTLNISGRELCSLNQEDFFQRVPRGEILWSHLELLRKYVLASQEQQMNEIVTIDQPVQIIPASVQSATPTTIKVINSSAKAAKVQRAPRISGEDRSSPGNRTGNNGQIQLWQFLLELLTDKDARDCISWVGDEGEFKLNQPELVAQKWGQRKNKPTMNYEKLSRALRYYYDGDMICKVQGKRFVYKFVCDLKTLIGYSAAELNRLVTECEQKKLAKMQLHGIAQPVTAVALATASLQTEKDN
The method in brief: as §1

A further assay has as its target T4, ERG (Homo sapiens, UniProt P11308 1-479).
T4 sequence: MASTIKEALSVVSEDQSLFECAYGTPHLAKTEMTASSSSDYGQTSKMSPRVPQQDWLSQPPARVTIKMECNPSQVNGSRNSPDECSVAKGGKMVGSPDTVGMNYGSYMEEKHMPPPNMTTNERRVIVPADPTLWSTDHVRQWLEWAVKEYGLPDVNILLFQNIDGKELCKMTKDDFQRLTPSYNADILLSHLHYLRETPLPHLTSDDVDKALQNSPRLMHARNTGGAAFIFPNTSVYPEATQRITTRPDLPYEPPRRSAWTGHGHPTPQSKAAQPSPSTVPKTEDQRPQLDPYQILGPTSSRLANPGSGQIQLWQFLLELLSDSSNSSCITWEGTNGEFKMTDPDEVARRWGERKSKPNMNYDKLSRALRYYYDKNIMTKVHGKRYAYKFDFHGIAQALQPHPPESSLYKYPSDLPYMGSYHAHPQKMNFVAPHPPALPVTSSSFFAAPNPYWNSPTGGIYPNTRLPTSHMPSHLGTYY
Summed up:
as §1

For a further assay, the target named is ELF1 (Homo sapiens, UniProt P32519 1-619). The method in brief:
as §1

Another assay concerns the target T5, EHF (Homo sapiens, UniProt Q9NZC4 1-300).
T5 sequence: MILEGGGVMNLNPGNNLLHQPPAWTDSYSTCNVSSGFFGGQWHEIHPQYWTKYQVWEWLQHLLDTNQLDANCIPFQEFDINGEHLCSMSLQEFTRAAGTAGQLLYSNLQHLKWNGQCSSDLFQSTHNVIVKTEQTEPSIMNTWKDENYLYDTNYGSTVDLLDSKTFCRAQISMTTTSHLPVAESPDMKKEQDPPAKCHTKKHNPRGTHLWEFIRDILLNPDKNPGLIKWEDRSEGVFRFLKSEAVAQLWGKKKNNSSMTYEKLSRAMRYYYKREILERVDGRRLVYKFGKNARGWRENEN
Summed up:
as §1

The target of a further assay is SPI1 (Homo sapiens, UniProt P17947 1-270). The method in brief:
as §1

The target of the next assay is SPIB (Homo sapiens, UniProt Q01892 1-262). The method in brief: as §1
Sequence of SPIB (Q01892 whole entry): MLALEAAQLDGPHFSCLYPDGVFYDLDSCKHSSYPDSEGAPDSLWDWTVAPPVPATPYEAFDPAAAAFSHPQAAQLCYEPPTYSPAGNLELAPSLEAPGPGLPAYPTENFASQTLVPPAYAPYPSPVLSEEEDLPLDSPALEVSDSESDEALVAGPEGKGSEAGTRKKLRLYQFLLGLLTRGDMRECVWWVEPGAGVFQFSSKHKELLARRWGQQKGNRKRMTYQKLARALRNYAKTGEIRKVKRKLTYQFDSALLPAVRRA
The next assay addresses T6, ELK3 (Homo sapiens, UniProt P41970 1-407).
T6 sequence: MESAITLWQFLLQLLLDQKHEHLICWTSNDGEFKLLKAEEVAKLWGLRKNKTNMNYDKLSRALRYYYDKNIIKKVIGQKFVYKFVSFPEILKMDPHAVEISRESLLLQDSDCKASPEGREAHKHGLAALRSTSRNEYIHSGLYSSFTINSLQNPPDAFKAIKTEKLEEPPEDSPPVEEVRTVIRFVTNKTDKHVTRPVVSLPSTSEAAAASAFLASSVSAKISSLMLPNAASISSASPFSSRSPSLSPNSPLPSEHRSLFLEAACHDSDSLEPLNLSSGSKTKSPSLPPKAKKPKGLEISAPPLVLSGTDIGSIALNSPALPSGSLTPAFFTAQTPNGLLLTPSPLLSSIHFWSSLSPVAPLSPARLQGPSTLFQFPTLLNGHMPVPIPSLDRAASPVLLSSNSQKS
The method in brief: as §1

A further assay deals with T7, FEV (Homo sapiens, UniProt Q99581 1-238).
T7 sequence: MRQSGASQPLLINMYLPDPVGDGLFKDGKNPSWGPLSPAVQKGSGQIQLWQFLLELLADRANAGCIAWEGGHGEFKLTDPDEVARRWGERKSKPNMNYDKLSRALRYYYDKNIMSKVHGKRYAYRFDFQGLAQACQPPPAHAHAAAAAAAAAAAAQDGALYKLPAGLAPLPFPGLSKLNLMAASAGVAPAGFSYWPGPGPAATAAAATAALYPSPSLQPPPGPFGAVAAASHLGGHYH
The method in brief:
as §1

The next assay concerns the target ETV5 (Homo sapiens, UniProt P41161 1-510). Summed up: as §1
A further assay addresses T8, SPIC (Homo sapiens, UniProt Q8N5J4 1-248).
T8 sequence: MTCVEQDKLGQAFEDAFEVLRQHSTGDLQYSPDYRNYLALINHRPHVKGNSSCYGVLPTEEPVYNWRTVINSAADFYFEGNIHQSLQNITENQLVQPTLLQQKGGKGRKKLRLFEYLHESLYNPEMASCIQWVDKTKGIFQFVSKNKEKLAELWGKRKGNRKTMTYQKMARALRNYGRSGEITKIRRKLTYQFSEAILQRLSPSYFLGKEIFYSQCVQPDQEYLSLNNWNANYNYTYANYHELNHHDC
The method in brief: as §1

The next assay addresses ELF4 (Homo sapiens, UniProt Q99607 1-663). Summed up:
as §1

The next assay has as its target ETV1 (Homo sapiens, UniProt P50549 1-477). The method in brief: as §1
In a further assay the target is T9, ETV3L (Homo sapiens, UniProt Q6ZN32 1-361).
T9 sequence: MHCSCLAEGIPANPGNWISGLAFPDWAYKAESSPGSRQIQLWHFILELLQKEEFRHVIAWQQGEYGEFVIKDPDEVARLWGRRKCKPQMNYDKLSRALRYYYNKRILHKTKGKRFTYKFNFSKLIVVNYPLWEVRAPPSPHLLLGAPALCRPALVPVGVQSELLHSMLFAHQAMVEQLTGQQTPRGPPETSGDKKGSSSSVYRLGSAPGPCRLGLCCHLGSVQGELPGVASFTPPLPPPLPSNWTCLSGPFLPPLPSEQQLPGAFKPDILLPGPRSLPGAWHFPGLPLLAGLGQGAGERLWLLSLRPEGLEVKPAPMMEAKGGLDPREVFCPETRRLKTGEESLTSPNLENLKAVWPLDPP
Summed up:
as §1

The next assay deals with T10, ETS2 (Homo sapiens, UniProt P15036 1-469).
T10 sequence: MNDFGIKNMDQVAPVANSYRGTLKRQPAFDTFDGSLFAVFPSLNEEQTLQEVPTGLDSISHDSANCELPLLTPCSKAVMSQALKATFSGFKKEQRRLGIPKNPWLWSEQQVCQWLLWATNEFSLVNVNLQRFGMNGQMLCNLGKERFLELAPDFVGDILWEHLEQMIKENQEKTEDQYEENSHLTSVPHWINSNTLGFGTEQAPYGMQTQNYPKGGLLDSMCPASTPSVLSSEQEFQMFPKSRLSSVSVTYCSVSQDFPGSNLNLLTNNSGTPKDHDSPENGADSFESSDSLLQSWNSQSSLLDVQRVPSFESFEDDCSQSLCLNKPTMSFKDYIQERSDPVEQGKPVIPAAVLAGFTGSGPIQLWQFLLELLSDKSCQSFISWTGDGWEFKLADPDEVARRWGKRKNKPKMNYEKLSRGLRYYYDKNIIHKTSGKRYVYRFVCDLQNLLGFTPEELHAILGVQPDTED
Summed up:
as §1

The target of the next assay is T11, ELF5 (Homo sapiens, UniProt Q9UKW6-2 1-255).
T11 sequence: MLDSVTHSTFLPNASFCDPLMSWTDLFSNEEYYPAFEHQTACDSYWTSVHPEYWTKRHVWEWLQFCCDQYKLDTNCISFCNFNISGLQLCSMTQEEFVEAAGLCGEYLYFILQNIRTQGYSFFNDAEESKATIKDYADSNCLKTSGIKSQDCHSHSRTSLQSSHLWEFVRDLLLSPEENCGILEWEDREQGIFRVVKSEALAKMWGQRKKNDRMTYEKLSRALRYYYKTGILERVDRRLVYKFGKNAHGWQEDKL
Summed up:
as §1

Another assay deals with T12, ETV3 (Homo sapiens, UniProt P41162-2 1-143).
T12 sequence: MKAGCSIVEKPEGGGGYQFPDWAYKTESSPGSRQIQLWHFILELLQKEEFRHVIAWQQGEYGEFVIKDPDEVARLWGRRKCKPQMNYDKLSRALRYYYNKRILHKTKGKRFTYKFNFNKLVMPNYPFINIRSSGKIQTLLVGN
The method in brief: as §1

The target of a further assay is ETV6 (Homo sapiens, UniProt P41212 1-452). Summed up:
as §1

Sequence of ETV6 (P41212 whole entry): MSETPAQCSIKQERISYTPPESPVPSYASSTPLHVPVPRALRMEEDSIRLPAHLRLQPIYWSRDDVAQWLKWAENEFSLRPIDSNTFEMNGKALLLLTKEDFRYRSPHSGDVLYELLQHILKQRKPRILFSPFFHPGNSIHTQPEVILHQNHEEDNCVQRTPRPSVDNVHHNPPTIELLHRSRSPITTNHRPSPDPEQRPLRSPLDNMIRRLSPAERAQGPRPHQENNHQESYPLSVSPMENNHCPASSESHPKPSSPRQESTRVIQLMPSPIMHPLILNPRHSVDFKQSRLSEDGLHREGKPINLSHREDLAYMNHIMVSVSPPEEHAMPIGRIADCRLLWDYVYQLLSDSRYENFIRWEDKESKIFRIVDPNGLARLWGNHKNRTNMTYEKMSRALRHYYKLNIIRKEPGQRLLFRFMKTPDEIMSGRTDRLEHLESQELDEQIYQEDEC
Sequence of ELF4 (Q99607 whole entry): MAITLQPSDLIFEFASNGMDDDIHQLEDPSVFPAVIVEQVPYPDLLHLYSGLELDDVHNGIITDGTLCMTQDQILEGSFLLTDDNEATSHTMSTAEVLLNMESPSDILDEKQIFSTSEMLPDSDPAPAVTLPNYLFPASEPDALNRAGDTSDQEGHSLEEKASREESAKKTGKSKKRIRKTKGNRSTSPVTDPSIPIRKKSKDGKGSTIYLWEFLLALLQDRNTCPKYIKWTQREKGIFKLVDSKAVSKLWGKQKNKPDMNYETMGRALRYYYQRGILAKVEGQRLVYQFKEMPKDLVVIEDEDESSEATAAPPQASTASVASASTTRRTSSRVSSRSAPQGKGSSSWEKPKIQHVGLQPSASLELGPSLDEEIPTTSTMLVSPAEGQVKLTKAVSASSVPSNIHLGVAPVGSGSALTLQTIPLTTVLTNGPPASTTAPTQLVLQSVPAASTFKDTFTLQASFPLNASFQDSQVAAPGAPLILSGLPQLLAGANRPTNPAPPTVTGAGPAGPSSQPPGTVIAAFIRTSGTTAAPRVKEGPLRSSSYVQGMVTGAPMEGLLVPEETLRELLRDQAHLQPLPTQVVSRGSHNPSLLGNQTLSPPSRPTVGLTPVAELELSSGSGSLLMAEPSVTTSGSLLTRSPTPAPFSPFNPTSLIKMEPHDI
Sequence of ETV1 (P50549 whole entry): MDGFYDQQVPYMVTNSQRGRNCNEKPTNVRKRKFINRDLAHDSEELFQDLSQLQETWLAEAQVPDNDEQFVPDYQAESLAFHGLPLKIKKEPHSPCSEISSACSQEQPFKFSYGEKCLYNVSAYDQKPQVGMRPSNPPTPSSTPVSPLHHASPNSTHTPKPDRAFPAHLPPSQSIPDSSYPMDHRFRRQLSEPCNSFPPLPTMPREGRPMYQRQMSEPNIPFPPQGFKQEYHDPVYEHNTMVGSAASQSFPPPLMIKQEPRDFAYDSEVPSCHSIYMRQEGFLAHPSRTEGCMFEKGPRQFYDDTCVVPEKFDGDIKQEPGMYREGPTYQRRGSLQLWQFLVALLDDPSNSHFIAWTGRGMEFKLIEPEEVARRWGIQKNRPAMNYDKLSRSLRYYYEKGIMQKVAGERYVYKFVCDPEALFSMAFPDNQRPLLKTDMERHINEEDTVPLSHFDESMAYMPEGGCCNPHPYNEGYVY
Sequence of ETV5 (P41161 whole entry): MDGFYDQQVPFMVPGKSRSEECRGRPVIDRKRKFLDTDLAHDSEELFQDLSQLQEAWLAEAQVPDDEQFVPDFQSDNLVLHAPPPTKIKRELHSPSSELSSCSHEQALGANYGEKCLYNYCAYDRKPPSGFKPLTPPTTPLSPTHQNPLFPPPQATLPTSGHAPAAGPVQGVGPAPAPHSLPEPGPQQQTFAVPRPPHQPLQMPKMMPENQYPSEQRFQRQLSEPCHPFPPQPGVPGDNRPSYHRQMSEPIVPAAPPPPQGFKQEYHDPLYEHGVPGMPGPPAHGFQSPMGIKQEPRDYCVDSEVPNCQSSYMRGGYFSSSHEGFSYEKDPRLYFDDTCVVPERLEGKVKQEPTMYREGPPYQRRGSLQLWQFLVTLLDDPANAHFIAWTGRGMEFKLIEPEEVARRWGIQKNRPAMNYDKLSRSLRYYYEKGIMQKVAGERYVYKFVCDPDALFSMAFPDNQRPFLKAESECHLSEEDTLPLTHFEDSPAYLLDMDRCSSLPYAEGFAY
Sequence of ELF1 (P32519 whole entry): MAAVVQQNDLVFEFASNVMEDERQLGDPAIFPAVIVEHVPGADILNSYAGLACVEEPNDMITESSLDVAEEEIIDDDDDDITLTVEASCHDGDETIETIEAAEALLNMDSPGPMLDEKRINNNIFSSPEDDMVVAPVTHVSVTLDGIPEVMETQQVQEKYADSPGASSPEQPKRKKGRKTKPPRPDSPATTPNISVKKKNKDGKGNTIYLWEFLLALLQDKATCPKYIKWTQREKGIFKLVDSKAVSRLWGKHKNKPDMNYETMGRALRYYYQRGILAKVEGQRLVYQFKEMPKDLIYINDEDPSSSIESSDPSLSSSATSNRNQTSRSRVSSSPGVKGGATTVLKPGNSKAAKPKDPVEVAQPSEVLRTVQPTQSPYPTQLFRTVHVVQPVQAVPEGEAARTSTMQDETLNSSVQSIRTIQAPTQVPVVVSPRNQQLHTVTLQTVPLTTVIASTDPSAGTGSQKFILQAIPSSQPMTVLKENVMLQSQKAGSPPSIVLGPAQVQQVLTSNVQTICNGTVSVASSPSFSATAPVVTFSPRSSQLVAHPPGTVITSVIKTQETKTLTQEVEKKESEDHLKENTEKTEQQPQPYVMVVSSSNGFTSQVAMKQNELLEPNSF

Take CGGAAC: the binding signal with FLI1 was 1.16 fold enrichment (6-mer frequency, TF over GST control); in the assay with ELK1, 1.18 fold enrichment (6-mer frequency, TF over GST control); in the assay with GABPA, 1.05 fold enrichment (6-mer frequency, TF over GST control); in the assay with ERG, 1.22 fold enrichment (6-mer frequency, TF over GST control); with ELF1, 1.04 fold enrichment (6-mer frequency, TF over GST control); in the assay with EHF it was 1.2 fold enrichment (6-mer frequency, TF over GST control). The binding signal was 1.29 fold enrichment (6-mer frequency, TF over GST control) with SPI1; 1.29 fold enrichment (6-mer frequency, TF over GST control) in the assay with SPIB; 1.21 fold enrichment (6-mer frequency, TF over GST control) with ELK3; 1.16 fold enrichment (6-mer frequency, TF over GST control) with FEV; 1.29 fold enrichment (6-mer frequency, TF over GST control) with ETV5; 1.09 fold enrichment (6-mer frequency, TF over GST control) in the assay with SPIC. Moreover, the binding signal was 1.04 fold enrichment (6-mer frequency, TF over GST control) with ELF4; 1.23 fold enrichment (6-mer frequency, TF over GST control) with ETV1; 1.11 fold enrichment (6-mer frequency, TF over GST control) in the assay with ETV3L; 1.18 fold enrichment (6-mer frequency, TF over GST control) with ETS2; 1.3 fold enrichment (6-mer frequency, TF over GST control) with ELF5; 1.31 fold enrichment (6-mer frequency, TF over GST control) with ETV3. The binding signal with ETV6 is 1.12 fold enrichment (6-mer frequency, TF over GST control).
On to AGTGTC, for which the binding signal in the assay with FLI1 is 1.01 fold enrichment (6-mer frequency, TF over GST control); in the assay with ELK1, 1.07 fold enrichment (6-mer frequency, TF over GST control); in the assay with GABPA it was 1.07 fold enrichment (6-mer frequency, TF over GST control); with ERG, 1.08 fold enrichment (6-mer frequency, TF over GST control); in the assay with ELF1, 1.06 fold enrichment (6-mer frequency, TF over GST control); with EHF it was 1.14 fold enrichment (6-mer frequency, TF over GST control). The binding signal is 1.16 fold enrichment (6-mer frequency, TF over GST control) with SPI1; 1.01 fold enrichment (6-mer frequency, TF over GST control) with SPIB; 1.01 fold enrichment (6-mer frequency, TF over GST control) with ELK3; 1.06 fold enrichment (6-mer frequency, TF over GST control) in the assay with ETV5; 1.11 fold enrichment (6-mer frequency, TF over GST control) with SPIC; 1.07 fold enrichment (6-mer frequency, TF over GST control) with ELF4. The binding signal in the assay with ETV1 was 1.02 fold enrichment (6-mer frequency, TF over GST control); with ETS2, 1.09 fold enrichment (6-mer frequency, TF over GST control); in the assay with ELF5 it was 1.15 fold enrichment (6-mer frequency, TF over GST control); in the assay with ETV3, 1.07 fold enrichment (6-mer frequency, TF over GST control); in the assay with ETV6, 1.01 fold enrichment (6-mer frequency, TF over GST control).
